Measured values taken from PubChem BioAssay (NCI).
About 83,000 compounds went through this panel and 20% of them were active in at least one assay; those are over-represented in the sample as a whole.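 Results are percent growth after 48 hours of single-concentration exposure. 100 means growth as in untreated cells, lower positive values show inhibition; negative values down to -100 show cell death.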 The source made the active and inactive calls. How the source made its calls: active means growth percent below 10; inactive means the rest.

Key:
Assay in all cases: NCI-60 one-dose screen, 48 h (100 = growth as untreated, 0 = no growth, -100 = all killed)
Conditions in all cases: 10 µM unless noted
T-47D breast = tested on: T-47D breast
BT-549 breast = tested on: BT-549 breast
MDA-MB-435 melanoma = tested on: MDA-MB-435 melanoma
SW-620 colon = tested on: SW-620 colon
MCF7 breast = tested on: MCF7 breast
HCT-116 colon = tested on: HCT-116 colon
HCC-2998 colon = tested on: HCC-2998 colon
KM12 colon = tested on: KM12 colon

Measured: growth

Cn1c2ccc(Br)cc2c2c3c(c4c5cc(F)ccc5oc4c21)C(=O)N(O)C3=O
inactive: T-47D breast 63% | BT-549 breast 89.4% | MDA-MB-435 melanoma 101% | SW-620 colon 54.5% | MCF7 breast 41.3% | HCT-116 colon 75% | HCC-2998 colon 94.6% | KM12 colon 92.6%

Brc1cccc(/C=N/Nc2nc(N/N=C/c3cccc(Br)c3)nc(N3CCOCC3)n2)c1
inactive: T-47D breast 56.4% | BT-549 breast 52.7% | MDA-MB-435 melanoma 33.4% | SW-620 colon 24.7% | MCF7 breast 22.1% | HCT-116 colon 21.2% | HCC-2998 colon 31.5% | KM12 colon 30.3%

N#C/C(=C\c1ccc(N2CCCCC2)cc1)C(=O)Nc1sc2c(c1C#N)CCC2
inactive: T-47D breast 97.7% | BT-549 breast 108% | MDA-MB-435 melanoma 90% | SW-620 colon 100% | MCF7 breast 87.3% | HCT-116 colon 89.8% | HCC-2998 colon 105% | KM12 colon 96.5%

CCN1C(=O)N(CC)C2SC(N/N=C/c3ccccc3)=NC21 (stereo not given)
active: BT-549 breast -19.9% | MDA-MB-435 melanoma -10.2%
inactive: T-47D breast 64.8% | SW-620 colon 22.5% | MCF7 breast 18.6% | HCT-116 colon 14.2% | HCC-2998 colon 12.7% | KM12 colon 13.3%

CCC(CC)n1c(=O)c(SC2=NC3C(NN2)N(CC)C(=O)N3CC)c(C(=O)O)c2ccccc21 (stereo not given)
active: BT-549 breast -21.6% | MDA-MB-435 melanoma 0.0073% | HCT-116 colon 6.91%
inactive: T-47D breast 68.4% | SW-620 colon 21.7% | MCF7 breast 17.4% | HCC-2998 colon 24% | KM12 colon 20.7%

COc1cc2c3c(n(CCCNCC4CC4)c(=O)c2cc1OC)-c1cc2c(cc1C3=O)OCO2
inactive: T-47D breast 50.6% | BT-549 breast 66.1% | MDA-MB-435 melanoma 65% | HCC-2998 colon 69.1% | KM12 colon 65.1%
active: SW-620 colon -20.1% | MCF7 breast -77.4% | HCT-116 colon -85.1%

COc1ccc(C2CC(c3ccc(Nc4nc(NCCO)nc(Nc5ccc(Cl)cc5)n4)cc3)=Nc3c(N)nc(N)nc3N2)cc1 (stereo not given)
inactive: T-47D breast 72.1% | BT-549 breast 77.5% | MDA-MB-435 melanoma 74.9% | SW-620 colon 41.2% | HCC-2998 colon 93.5% | KM12 colon 55.4%
active: MCF7 breast -71.8% | HCT-116 colon -80.3%

COc1ccc2c(ccn2C(=O)N2c3ccccc3Sc3ccccc32)c1
active: MDA-MB-435 melanoma -18.9%
inactive: T-47D breast 23% | BT-549 breast 34.3% | SW-620 colon 16.8% | MCF7 breast 29.6% | HCT-116 colon 31.6% | HCC-2998 colon 48.9% | KM12 colon 24.2%

CS(=O)c1nccc(-c2c(-c3ccc(F)c(OCc4ccc(F)cc4)c3)nc3sccn23)n1 (stereo not given)
inactive: BT-549 breast 102% | MDA-MB-435 melanoma 100% | SW-620 colon 73% | HCT-116 colon 19.7% | HCC-2998 colon 10.2% | KM12 colon 54.5%
active: T-47D breast -37.3% | MCF7 breast -50.1%

O=C(COc1ccc(C2SCC(=O)N2c2ccccc2)cc1)c1ccccc1 (stereo not given)
inactive: T-47D breast 81.5% | BT-549 breast 92% | MDA-MB-435 melanoma 103% | SW-620 colon 104% | MCF7 breast 88.3% | HCT-116 colon 94.8% | HCC-2998 colon 102% | KM12 colon 99.4%

O=C1CSC(=O)N1Cc1cc2ccccc2nc1Cl
inactive: T-47D breast 92.5% | BT-549 breast 95.6% | MDA-MB-435 melanoma 99.3% | SW-620 colon 103% | MCF7 breast 92.5% | HCT-116 colon 106% | HCC-2998 colon 105% | KM12 colon 101%

CC1CCc2c(sc3nc(SCC(=O)N/N=C/c4ccc(Cl)cc4)n(-c4ccccc4)c(=O)c23)C1 (stereo not given)
inactive: T-47D breast 103% | BT-549 breast 99.6% | MDA-MB-435 melanoma 101% | SW-620 colon 107% | MCF7 breast 90.5% | HCT-116 colon 89.7% | HCC-2998 colon 112% | KM12 colon 103%

COc1cc(CNC(=O)/C=C/c2ccccc2)ccc1OCC(=O)NO
inactive: T-47D breast 99.6% | BT-549 breast 107% | MDA-MB-435 melanoma 102% | SW-620 colon 107% | MCF7 breast 89.9% | HCT-116 colon 98.7% | HCC-2998 colon 104% | KM12 colon 99.3%

CCCCCCNC(=O)Oc1ccc(/C(=C(\C)c2ccc(OC)cc2)c2ccc(OCCN(C)C)cc2)cc1
inactive: T-47D breast 68.1% | BT-549 breast 85.1% | MDA-MB-435 melanoma 87.7% | SW-620 colon 83.6% | MCF7 breast 23.6% | HCT-116 colon 37.2% | HCC-2998 colon 88.3% | KM12 colon 99.2%

Cn1cc(-c2nn3c(=O)cc(-c4ccccc4)nc3s2)c2cc(F)ccc21
inactive: T-47D breast 64.2% | BT-549 breast 67% | SW-620 colon 41.9% | MCF7 breast 34.5% | HCT-116 colon 32.6% | HCC-2998 colon 79.5% | KM12 colon 55.2%
active: MDA-MB-435 melanoma -5.19%

O=C(NNc1nc2cc(F)c(F)cc2n2cccc12)c1cccnn1
active: MCF7 breast 7.41% | HCT-116 colon 8.91%
inactive: T-47D breast 13.7% | BT-549 breast 32.3% | MDA-MB-435 melanoma 27.8% | SW-620 colon 22% | HCC-2998 colon 49.2% | KM12 colon 24.3%

C/C(=C(/C)C1CC1CCN(C(=O)c1ccc([N+](=O)[O-])cc1)S(=O)(=O)c1ccc(C)cc1)C1CCCCC1 (stereo not given)
inactive: T-47D breast 77.3% | BT-549 breast 136% | MDA-MB-435 melanoma 99.4% | SW-620 colon 96.7% | MCF7 breast 86.9% | HCT-116 colon 89.9% | HCC-2998 colon 112% | KM12 colon 89.6%

O=C1[C@@H]2Cc3c([nH]c4ccccc34)[C@H](c3c(Cl)cccc3Cl)N2C(=O)CN1C1CCN(Cc2c(F)cccc2F)CC1
inactive: T-47D breast 94.9% | BT-549 breast 80.4% | MDA-MB-435 melanoma 85.1% | SW-620 colon 72.1% | MCF7 breast 40.4% | HCT-116 colon 15.7% | HCC-2998 colon 63.8% | KM12 colon 74.5%

O=C(CCCCCCN1CC(=O)N2[C@@H](c3ccc(Cl)c(F)c3)c3[nH]c4ccccc4c3C[C@H]2C1=O)NO
inactive: T-47D breast 75.6% | BT-549 breast 108% | MDA-MB-435 melanoma 82.8% | SW-620 colon 74.7% | MCF7 breast 73.2% | HCT-116 colon 55.5% | HCC-2998 colon 99.2% | KM12 colon 87.1%

CCc1ccc(NC(=O)N[C@@H](Cc2cc(F)cc(F)c2)C(=O)N[C@@H]2C(=O)N3CCC[C@H]3C(=O)N3CCO[C@H](C)[C@H]3C(=O)N[C@@H](CO)C(=O)N3C[C@H](C)C[C@H]3C(=O)O[C@H]2C)c(F)c1
inactive: T-47D breast 35.7% | BT-549 breast 33.3% | MDA-MB-435 melanoma 20.3% | SW-620 colon 35.7% | MCF7 breast 15.7% | HCT-116 colon 11.6% | HCC-2998 colon 26% | KM12 colon 39.6%

c1cncc(-c2cn3nc(-c4c[nH]c5ccccc45)sc3n2)c1
inactive: T-47D breast 69.7% | BT-549 breast 33.3% | SW-620 colon 28.6% | MCF7 breast 34.7% | HCT-116 colon 28.8% | HCC-2998 colon 59.1% | KM12 colon 26.6%
active: MDA-MB-435 melanoma -38%

COc1cc([C@H]2OC[C@H]3[C@@H]2CO[C@@H]3c2ccc(O)c(OC)c2)ccc1O
inactive: T-47D breast 97.2% | BT-549 breast 68.5% | MDA-MB-435 melanoma 107% | SW-620 colon 107% | MCF7 breast 96.1% | HCT-116 colon 92.8% | HCC-2998 colon 96% | KM12 colon 90.6%

O=C(/C=C1\C=CN(CCCCF)c2ccccc21)n1ccc2ccccc21
inactive: T-47D breast 91% | BT-549 breast 114% | MDA-MB-435 melanoma 106% | SW-620 colon 105% | MCF7 breast 91.8% | HCT-116 colon 105% | HCC-2998 colon 106% | KM12 colon 112%

CC(C)(C)OC(=O)N1CCN(S(=O)(=O)/N=C2\NC(=O)NC2=C(Cl)Cl)CC1
inactive: T-47D breast 75.3% | BT-549 breast 101% | MDA-MB-435 melanoma 103% | SW-620 colon 34.3% | MCF7 breast 79.7% | HCT-116 colon 98% | HCC-2998 colon 75% | KM12 colon 107%

NC(=O)C(=Cc1ccc(Cl)cc1)C(N)=O
inactive: T-47D breast 45.2% | BT-549 breast 58.1% | MDA-MB-435 melanoma 69.6% | SW-620 colon 52.2% | MCF7 breast 34.4% | HCT-116 colon 52.2% | HCC-2998 colon 85.7% | KM12 colon 85.2%

CC(=O)NC(C)(C)C(=O)N1CCC[C@H]1C(=O)NC(C)(C)C(=O)N[C@@H](C)C(=O)NC(C)(C)C(=O)N[C@@H](C)C(=O)N[C@@H](CCC(N)=O)C(=O)NC(C)(C)C(=O)N[C@H](C(=O)NC(C)(C)C(=O)NCC(=O)N[C@@H](CC(C)C)C(=O)NC(C)(C)C(=O)N1CCC[C@H]1C(=O)N[C@H](C(=O)NC(C)(C)C(=O)NC(C)(C)C(=O)N[C@@H](CCC(N)=O)C(=O)N[C@@H](CCC(N)=O)C(=O)N[C@H](CO)Cc1ccccc1)C(C)C)C(C)C
inactive: T-47D breast 55.7% [4.25 µM] | BT-549 breast 23.5% [4.25 µM] | MDA-MB-435 melanoma 71% [4.25 µM] | SW-620 colon 91% [4.25 µM] | MCF7 breast 17% [4.25 µM] | HCT-116 colon 67.7% [4.25 µM] | HCC-2998 colon 70.3% [4.25 µM] | KM12 colon 98.2% [4.25 µM]

O=C1[C@H]2Cc3c([nH]c4ccccc34)[C@@H](c3ccc(Cl)cc3)N2C(=O)CN1C1CCN(Cc2c(Cl)cccc2Cl)CC1
inactive: T-47D breast 84.8% | BT-549 breast 97.2% | MDA-MB-435 melanoma 97.1% | SW-620 colon 106% | MCF7 breast 87% | HCT-116 colon 87.9% | HCC-2998 colon 101% | KM12 colon 87.9%

COc1ccc(OC)c(NC2=C(Cl)C(=O)C(C)=C(C)C2=O)c1
active: T-47D breast -5.07%
inactive: BT-549 breast 102% | MDA-MB-435 melanoma 106% | SW-620 colon 98.8% | MCF7 breast 80.5% | HCT-116 colon 57.6% | HCC-2998 colon 108% | KM12 colon 93.8%

CNC(=O)c1cc(Oc2ccc3nc(NC(=O)c4cccc(C(F)(F)F)c4)sc3c2)ccn1
inactive: T-47D breast 96.9% | BT-549 breast 105% | MDA-MB-435 melanoma 95.1% | SW-620 colon 105% | MCF7 breast 85.6% | HCT-116 colon 94.1% | HCC-2998 colon 109% | KM12 colon 102%

COc1cc2c3c(n(CCCN4CCCC4)c(=O)c2cc1OC)-c1cc2c(cc1C3=O)OCO2
inactive: T-47D breast 78.3% | BT-549 breast 82.3% | HCC-2998 colon 42.2%
active: MDA-MB-435 melanoma -12.5% | SW-620 colon -63.1% | MCF7 breast -71.7% | HCT-116 colon -84% | KM12 colon -23.4%
